Experimental data reported in PubChem BioAssay (NCI).
The panel holds about 83,000 compounds, 20% with a hit somewhere; the sample as a whole holds those more often.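 Growth was measured after 48 h exposure to one concentration of compound in 96-well plates. Values under 10 count as active.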 Active and inactive are the calls of the source.

tested on: A498 renal; test: NCI-60 one-dose screen, 48 h (100 = growth as untreated, 0 = no growth, -100 = all killed); settings: 10 µM unless noted

Row | SMILES | growth
1 | Cc1ccc2c(C(C[N+](=O)[O-])c3ccccc3)c(-c3ccccc3)[nH]c2c1 (stereo unspecified) | -1.59% [9.5 µM] (active)
2 | O=C1c2cccc3cccc(c23)C(=O)N1CCCCCN1CCN(CCCCCOc2ccc(-c3nc4ccc(N5CCOCC5)cc4[nH]3)cc2)CC1 | 117% (inactive)
3 | COc1ccc(/C=C(\C#N)C(=O)Nc2cccc(Nc3nc(SC)nc(-c4cccc([N+](=O)[O-])c4)c3C#N)c2)cc1OC | 102% (inactive)
4 | O=C1Nc2ccc(Br)cc2C12Oc1ccccc1C1CC(c3ccc(F)cc3)=NN12 (stereo unspecified) | 102% (inactive)
5 | CSc1nc(-c2cccc(NC(=O)CCl)c2)c(C#N)c(=O)n1C | 90.2% (inactive)
6 | Oc1cccc2ccc(N/N=C/c3cc(CN4CCOCC4)c(O)c4ncccc34)nc12 | 21.3% (inactive)
7 | CC(C)(C)c1cc(C(C)(C)C)cc(S(=O)(=O)Nc2cc3ccccc3cc2C(=O)NCCN)c1 | -2.57% (active)
8 | COc1ccc(/C=C/c2nc3ccccc3nc2/C=C/c2ccc(OC)cc2)cc1 | 83.9% (inactive)
9 | COc1cc(/C=C/c2cc(/C=C/c3ccc(O)c(OC)c3)n(-c3c(Cl)cccc3Cl)c(=O)n2)ccc1O | 78.5% (inactive)
10 | Cc1cc(C)nc(SC2=C(Nc3cc(Cl)ccc3O)C(=O)N(Cc3ccccc3)C2=O)n1 | 75.5% [30 µM] (inactive)
11 | CC(C)(C)CC(C)(C)c1ccc(OCCOCC[N+](C)(C)Cc2ccccc2)cc1 | 17.7% (inactive)
12 | O=C(NCCN1CCOCC1)Nc1ccc(-c2cc3c(Nc4ccc(Oc5cccc(C(F)(F)F)c5)c(Cl)c4)ncnc3s2)cc1 | 40.3% (inactive)
13 | NNCCc1ccc(NC(=O)CCCc2ccc(/C=C/C(=O)NO)cc2)cc1 | 47% (inactive)
14 | COc1ccc(C2CC(c3ccc(Cl)cc3)=NN2/C=C2\SC(=S)N(NC(=O)Cc3ccccc3Nc3c(Cl)cccc3Cl)C2=O)cc1 (stereo unspecified) | 72% (inactive)
15 | CCCSc1ccc2nc(NC(=O)OC)[nH]c2c1 | -5.4% (active)
16 | CCCN1CCN(c2ccc3nc(-c4ccc5nc(-c6ccc(OCC)cc6)[nH]c5c4)[nH]c3c2)CC1 | 65.6% (inactive)
17 | CCn1c(O)c(/C=N/NC(=O)C(C)c2ccc(CC(C)C)cc2)sc1=S (stereo unspecified) | 17.2% (inactive)
18 | CN1CCN(CCCOc2cccc3nc(Nc4cc(Cl)cc(Cl)c4)ccc23)CC1 | 23.8% (inactive)
19 | O=C(CCN1C(=O)/C(=C/c2ccc(Cl)cc2)SC1=S)NCCCN1CCOCC1 | 106% (inactive)

Row | SMILES | growth
20 | c1ccc(Cn2cc(-c3nc4ccccc4s3)c3cccnc32)cc1 | 104% (inactive)
21 | O=C1c2cccc3cccc(c23)C(=O)N1CCCCN1CCN(CCCCOc2ccc(-c3nc4ccc(N5CCOCC5)cc4[nH]3)cc2)CC1 | 111% (inactive)
22 | COc1cc(C2CC(=O)c3ccccc3N2)cc(OC)c1OC (stereo unspecified) | 83.7% (inactive)
23 | O=C1c2cc3c(cc2-c2c1c1ccc(F)cc1c(=O)n2C[C@H](O)[C@H](O)[C@H](O)CO)OCO3 | -85.7% (active)
24 | Cc1[nH]c(-c2ccc3cc[nH]c3c2)c2c1C(=O)CCCC2 | 44.4% (inactive)
25 | O=C(O)c1c(=O)cccc2ssc12 | -76.8% (active)
26 | O=C1c2cc3c(cc2-c2c1c1ccc(Cl)cc1c(=O)n2CCCN1CCOCC1)OCO3 | 76.2% (inactive)
27 | Cn1cc(-c2nonc2-c2c[nH]c3ccccc23)c2cccnc21 | 17.1% (inactive)
28 | CCCCN(CCCC)CCCn1c(-c2ccccc2)ccc1-c1ccccc1 | 59.3% (inactive)
29 | CC1=CC(=NN=c2cc(C)n([O-])c(C)c2)C=C(C)[N+]1=O | 124% (inactive)
30 | CN(C)S(=O)(=O)c1ccc(S(=O)(=O)Nc2cccc(Cl)c2N2CCCCC2)cc1 | 103% (inactive)
31 | Cc1cn2c(/C=C3/C(=O)Nc4c3ccc3ccccc43)c(C(F)(F)F)nc2s1 | 0.919% (active)
32 | Oc1cccc(-c2nc(N3CCOCC3)c3c4c(sc3n2)CCCC4)c1 | 114% (inactive)
33 | COc1ccc(S(=O)(=O)N2CCCCC2)cc1NC(=O)c1[nH]c(C)c2c1CCCCC2=O | -19.2% (active)
34 | Cc1cc(C)nc(SC2=C(Nc3cccc(Cl)c3)C(=O)N(Cc3ccccc3)C2=O)n1 | 67.2% [30 µM] (inactive)
35 | C#Cc1cccc(NC(=O)c2ccccc2NC(=O)CCl)c1 | 107% [8.25 µM] (inactive)
36 | C=C(C)[C@@H]1CC[C@]2(C(=O)OC)CC[C@]3(C)[C@H](CC[C@@H]4[C@@]5(C)C/C(=C/c6ccc(OC)cc6)C(=O)C(C)(C)[C@@H]5CC[C@]43C)[C@@H]12 | 93.7% (inactive)
37 | N#Cc1c(-c2ccc(Cl)cc2)nc(N=Nc2c(O)[nH]c3ccc(Cl)cc23)nc1N1CCOCC1 | 73.2% (inactive)
38 | CN1CCN(CCCOc2cccc3nc(Nc4ccc(Cl)c(F)c4)ccc23)CC1 | 55.4% (inactive)

tested on: CCRF-CEM leukemia; test: as above; settings: 10 µM unless noted

Row | SMILES | growth
39 | Cc1ccc2c(C(C[N+](=O)[O-])c3ccccc3)c(-c3ccccc3)[nH]c2c1 (stereo unspecified) | 19.5% [9.5 µM] (inactive)
40 | O=C1c2cccc3cccc(c23)C(=O)N1CCCCCN1CCN(CCCCCOc2ccc(-c3nc4ccc(N5CCOCC5)cc4[nH]3)cc2)CC1 | -17.9% (active)
41 | COc1ccc(/C=C(\C#N)C(=O)Nc2cccc(Nc3nc(SC)nc(-c4cccc([N+](=O)[O-])c4)c3C#N)c2)cc1OC | 87.7% (inactive)
42 | O=C1Nc2ccc(Br)cc2C12Oc1ccccc1C1CC(c3ccc(F)cc3)=NN12 (stereo unspecified) | 91% (inactive)
43 | CSc1nc(-c2cccc(NC(=O)CCl)c2)c(C#N)c(=O)n1C | -16.5% (active)
44 | Oc1cccc2ccc(N/N=C/c3cc(CN4CCOCC4)c(O)c4ncccc34)nc12 | 16.6% (inactive)
45 | CC(C)(C)c1cc(C(C)(C)C)cc(S(=O)(=O)Nc2cc3ccccc3cc2C(=O)NCCN)c1 | 57.7% (inactive)
46 | COc1ccc(/C=C/c2nc3ccccc3nc2/C=C/c2ccc(OC)cc2)cc1 | 98.2% (inactive)
47 | COc1cc(/C=C/c2cc(/C=C/c3ccc(O)c(OC)c3)n(-c3c(Cl)cccc3Cl)c(=O)n2)ccc1O | 10.4% (inactive)
48 | Cc1cc(C)nc(SC2=C(Nc3cc(Cl)ccc3O)C(=O)N(Cc3ccccc3)C2=O)n1 | 22.1% [30 µM] (inactive)
49 | CC(C)(C)CC(C)(C)c1ccc(OCCOCC[N+](C)(C)Cc2ccccc2)cc1 | -25.8% (active)
50 | O=C(NCCN1CCOCC1)Nc1ccc(-c2cc3c(Nc4ccc(Oc5cccc(C(F)(F)F)c5)c(Cl)c4)ncnc3s2)cc1 | 3.33% (active)
51 | NNCCc1ccc(NC(=O)CCCc2ccc(/C=C/C(=O)NO)cc2)cc1 | 16.5% (inactive)
52 | COc1ccc(C2CC(c3ccc(Cl)cc3)=NN2/C=C2\SC(=S)N(NC(=O)Cc3ccccc3Nc3c(Cl)cccc3Cl)C2=O)cc1 (stereo unspecified) | 38.3% (inactive)
53 | CCCSc1ccc2nc(NC(=O)OC)[nH]c2c1 | 10.6% (inactive)
54 | CCCN1CCN(c2ccc3nc(-c4ccc5nc(-c6ccc(OCC)cc6)[nH]c5c4)[nH]c3c2)CC1 | -32.4% (active)
55 | CCn1c(O)c(/C=N/NC(=O)C(C)c2ccc(CC(C)C)cc2)sc1=S (stereo unspecified) | 12.9% (inactive)
56 | CN1CCN(CCCOc2cccc3nc(Nc4cc(Cl)cc(Cl)c4)ccc23)CC1 | -40.7% (active)
57 | O=C(CCN1C(=O)/C(=C/c2ccc(Cl)cc2)SC1=S)NCCCN1CCOCC1 | 103% (inactive)

Row | SMILES | growth
58 | c1ccc(Cn2cc(-c3nc4ccccc4s3)c3cccnc32)cc1 | 112% (inactive)
59 | O=C1c2cccc3cccc(c23)C(=O)N1CCCCN1CCN(CCCCOc2ccc(-c3nc4ccc(N5CCOCC5)cc4[nH]3)cc2)CC1 | 30.8% (inactive)
60 | COc1cc(C2CC(=O)c3ccccc3N2)cc(OC)c1OC (stereo unspecified) | 95.5% (inactive)
61 | O=C1c2cc3c(cc2-c2c1c1ccc(F)cc1c(=O)n2C[C@H](O)[C@H](O)[C@H](O)CO)OCO3 | 2.16% (active)
62 | Cc1[nH]c(-c2ccc3cc[nH]c3c2)c2c1C(=O)CCCC2 | 64.7% (inactive)
63 | O=C(O)c1c(=O)cccc2ssc12 | 4.61% (active)
64 | O=C1c2cc3c(cc2-c2c1c1ccc(Cl)cc1c(=O)n2CCCN1CCOCC1)OCO3 | 20.7% (inactive)
65 | Cn1cc(-c2nonc2-c2c[nH]c3ccccc23)c2cccnc21 | 20.2% (inactive)
66 | CCCCN(CCCC)CCCn1c(-c2ccccc2)ccc1-c1ccccc1 | 44.3% (inactive)
67 | CC1=CC(=NN=c2cc(C)n([O-])c(C)c2)C=C(C)[N+]1=O | 91.7% (inactive)
68 | CN(C)S(=O)(=O)c1ccc(S(=O)(=O)Nc2cccc(Cl)c2N2CCCCC2)cc1 | 75% (inactive)
69 | Cc1cn2c(/C=C3/C(=O)Nc4c3ccc3ccccc43)c(C(F)(F)F)nc2s1 | 16.4% (inactive)
70 | Oc1cccc(-c2nc(N3CCOCC3)c3c4c(sc3n2)CCCC4)c1 | 60.5% (inactive)
71 | COc1ccc(S(=O)(=O)N2CCCCC2)cc1NC(=O)c1[nH]c(C)c2c1CCCCC2=O | 42% (inactive)
72 | Cc1cc(C)nc(SC2=C(Nc3cccc(Cl)c3)C(=O)N(Cc3ccccc3)C2=O)n1 | 26.2% [30 µM] (inactive)
73 | C#Cc1cccc(NC(=O)c2ccccc2NC(=O)CCl)c1 | 50.4% [8.25 µM] (inactive)
74 | C=C(C)[C@@H]1CC[C@]2(C(=O)OC)CC[C@]3(C)[C@H](CC[C@@H]4[C@@]5(C)C/C(=C/c6ccc(OC)cc6)C(=O)C(C)(C)[C@@H]5CC[C@]43C)[C@@H]12 | 58.8% (inactive)
75 | N#Cc1c(-c2ccc(Cl)cc2)nc(N=Nc2c(O)[nH]c3ccc(Cl)cc23)nc1N1CCOCC1 | 111% (inactive)
76 | CN1CCN(CCCOc2cccc3nc(Nc4ccc(Cl)c(F)c4)ccc23)CC1 | 19.3% (inactive)
